# The campaign covered roughly 390,000 compounds. About 17,000 (4.4%) were called active. Where a call stands in place of a potency, no number is given. Not shown: some 8% with an inconclusive outcome. The sample holds actives, similar compounds and a random draw of the others, so the mix is not that of the screen. Calls follow the shape of the dose curve; as a rule, active = well fitted inhibition curve with a large enough effect; inconclusive = small, poorly fitted or top-dose-only effect; inactive = no such curve, though single readings can be large or run the other way.
# Target: Lysine-specific demethylase 4A (Homo sapiens) (UniProt O75164)
# Sequence (O75164 whole entry, looked up, the tested form may be a part): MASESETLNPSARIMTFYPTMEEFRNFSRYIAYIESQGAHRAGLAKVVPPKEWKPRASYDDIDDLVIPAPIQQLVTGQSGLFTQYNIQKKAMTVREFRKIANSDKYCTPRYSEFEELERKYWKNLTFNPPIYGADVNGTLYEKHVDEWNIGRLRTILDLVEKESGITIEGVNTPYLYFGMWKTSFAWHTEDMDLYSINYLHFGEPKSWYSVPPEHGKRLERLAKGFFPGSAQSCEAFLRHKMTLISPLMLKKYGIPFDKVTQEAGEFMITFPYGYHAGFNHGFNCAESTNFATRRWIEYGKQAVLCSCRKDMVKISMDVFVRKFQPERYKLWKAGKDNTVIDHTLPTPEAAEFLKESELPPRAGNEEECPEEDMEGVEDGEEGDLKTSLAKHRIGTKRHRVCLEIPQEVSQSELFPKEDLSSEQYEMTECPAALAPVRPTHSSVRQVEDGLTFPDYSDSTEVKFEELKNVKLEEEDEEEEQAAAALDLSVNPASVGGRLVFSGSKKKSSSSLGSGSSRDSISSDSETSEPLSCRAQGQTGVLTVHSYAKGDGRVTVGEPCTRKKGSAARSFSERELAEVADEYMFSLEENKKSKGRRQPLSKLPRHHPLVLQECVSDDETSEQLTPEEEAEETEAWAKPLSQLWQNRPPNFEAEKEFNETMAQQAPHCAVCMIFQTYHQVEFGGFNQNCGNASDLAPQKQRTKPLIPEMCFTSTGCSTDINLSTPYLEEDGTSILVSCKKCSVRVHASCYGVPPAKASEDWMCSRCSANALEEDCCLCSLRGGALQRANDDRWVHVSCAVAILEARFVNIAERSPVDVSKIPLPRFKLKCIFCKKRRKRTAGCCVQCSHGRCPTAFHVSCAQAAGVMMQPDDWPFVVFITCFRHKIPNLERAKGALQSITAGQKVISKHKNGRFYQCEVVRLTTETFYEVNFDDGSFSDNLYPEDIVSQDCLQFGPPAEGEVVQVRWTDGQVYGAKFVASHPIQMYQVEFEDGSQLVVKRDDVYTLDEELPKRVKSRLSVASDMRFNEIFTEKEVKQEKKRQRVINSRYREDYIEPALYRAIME
# Experiment: qHTS Assay for Inhibitors of JMJD2A-Tudor Domain; also: nearly all actives have a fitted effect of over 50% in size
# Details: AlphaScreen JMJD2A-Tudor / H3K4me3 peptide binding; series mostly up to 114 µM
# Potency is read from the fitted curve at half-maximal effect.
row,Structure (SMILES),Potency
1,COc1ccc(Nc2nc(-c3cccnc3)nc3ccccc23)cn1,31.6 µM (active)
2,CCOC(=O)C1Nc2ccc(C(F)(F)F)cc2C2C=CCC12 (stereo unspecified),50.1 µM (active)
3,Cc1nn(C(C)C(=O)Nc2ccc(C(C)C)cc2)c(=O)c2c1sc1ccccc12 (stereo unspecified),inactive
4,COc1cccc(OCC(O)CNC(=O)c2oc3c(C)c(C)ccc3c2C)c1 (stereo unspecified),inactive
5,Cc1ccc(C)c(N2CCN(C(=O)Cn3ncc4c(=O)oc5ccc(C)cc5c43)CC2)c1,inactive
6,CC(NS(=O)(=O)c1ccccc1)c1n[nH]c(=S)n1-c1ccccc1 (stereo unspecified),25.1 µM (active)
7,COC(=O)c1ccc(NC(=O)CSc2n[nH]c(-c3ccccc3)n2)cc1,inactive
8,Cc1cc(C)c(NC(=O)CN2CCCCCC2)c(C)c1,inactive
9,COC(=O)Cc1cc(=O)oc2c(C)c(O)ccc12,inactive
10,COc1ccc(NC(=O)c2ccc3oc(=O)c(S(=O)(=O)c4ccc(F)cc4)cc3c2)c(OC)c1,inactive
11,CC(C)Oc1ccc(NC(=O)c2cc3ccccc3o2)cc1,inactive
12,COc1ccc(-c2nnc(-c3ccc4ccccc4c3)o2)cc1,inactive
13,CC(C)Cn1c(C2CC(=O)N(c3ccccc3Cl)C2)nc2ccccc21 (stereo unspecified),inactive
14,COc1ccc(Cl)cc1NC(=O)CN(C)C(=O)c1ccc2n[nH]nc2c1,inactive
15,COc1cc2ccccc2cc1C(=O)Nc1cccc(-c2nc3ccccc3o2)c1,inactive
16,Cc1c(N=Nc2ccc(N(C)C)cc2)c(=O)n(-c2ccccc2)n1C,inactive
17,Cn1nnnc1SCCCNCc1ccc(Cl)cc1,inactive
18,O=C(NCCCO)C(=O)Nc1c2c(nn1-c1ccc(F)cc1)CSC2,inactive
19,CC(C)(C)OC(=O)N1CCC(c2c(C(=O)NCCc3ccsc3)cnn2-c2ccc(F)cc2F)CC1,inactive
20,O=C(Cn1c(=O)n(Cc2cccs2)c(=O)c2cccnc21)Nc1ccc(F)cc1,inactive
21,C#CCOCCOCCOCCNc1nc(N2CCN(C(=O)C(Cc3ccc(O)cc3)n3cc(C(N)CC(C)C)nn3)CC2)nc(N2CCN(C(=O)C(Cc3ccc(O)cc3)n3cc(C(N)C(C)CC)nn3)CC2)n1 (stereo unspecified),50.1 µM (active)
22,Cc1ccc(NC(=S)N(CCCN2CCC(C)CC2)Cc2ccco2)cc1,inactive

row,Structure (SMILES),Potency
1,O=C(NC(=O)c1ccccc1)Nc1ccccc1O,inactive
2,O=C(CN1CCSCC1)N/N=C/c1ccc(F)cc1,3.16 µM (active)
3,COc1ccc(-n2c(C)cc(C(=O)COC(=O)c3cc(OC)c(OC)cc3NC(=O)c3cccs3)c2C)cc1,inactive
4,CC1CCN(c2ccc(C(=O)Nc3nnc(C4CC4)s3)cc2[N+](=O)[O-])CC1,inactive
5,CCOc1ccccc1NC(=O)Cn1c(=O)n(Cc2ccccc2)c(=O)c2c(C)c(C(=O)N(C)C)sc21,inactive
6,O=C1COc2c1ccc(O)c2O,5.62 µM (active)
7,COc1cccc(-c2n[nH]c3c2C(c2cccc(O)c2)N(C)C3=O)c1 (stereo unspecified),inactive
8,C=CS(=O)c1sc(Cl)c(N2CCOCC2)c1[N+](=O)[O-] (stereo unspecified),50.1 µM (active)
9,O=C(NCCNc1ccccc1[N+](=O)[O-])c1ccccc1F,inactive
10,CCOc1ccc2oc(=O)cc(CN3CCN(C(=O)c4ccc(F)cc4)CC3)c2c1,inactive
11,CCC(C)(C)n1nnnc1C(c1ccc(OC)c(OC)c1)N1CCN(C(=O)c2ccco2)CC1 (stereo unspecified),79.4 µM (active)
12,COc1cc(NS(=O)(=O)c2ccc3c(c2)OCC(C(=O)N2CCCC2)O3)cc(OC)c1 (stereo unspecified),inactive
13,COC(=O)c1c(NC(=O)CCCOc2ccccc2)sc2c1CCC(C)C2 (stereo unspecified),inactive
14,Cc1ccc(CNC(=O)C2(C(F)(F)F)C/C(=C\Cc3ccccc3)CCCO2)o1 (stereo unspecified),inactive
15,COc1ccc(S(=O)(=O)/N=C2\C=C(NS(=O)(=O)c3ccccc3)C(=O)c3ccccc32)cc1,39.8 µM (active)
16,CCOc1ccc(C2C(C(=O)Nc3ccc(Cl)cc3)=C(C)Nc3nc(C(F)(F)F)nn32)cc1 (stereo unspecified),inactive
17,CC(=O)Nc1cc(C(=O)NCc2ccc(F)cc2Cl)ccc1Sc1ccc(Cl)cc1,inactive
18,Cc1cccc(Cn2c(CN3CCC(C(=O)NCc4ccccc4Cl)CC3)cc3ccccc32)c1,inactive
19,COC(=O)c1c(NC(=O)c2c(Cl)cnn2C)sc(C)c1C,inactive
20,CC(C)c1ccc(NC(=O)c2cc(S(=O)(=O)N3CCc4ccccc4C3)ccc2F)cc1,inactive
21,Cn1c(=O)c2c(SCC(=O)N3CCc4ccccc43)nc(-c3ccc(Cl)cc3)nc2n(C)c1=O,inactive
22,NC(=O)CSc1nc2c(oc3ccccc32)c(=O)n1Cc1ccccc1,inactive

row,Structure (SMILES),Potency
1,CC(C)n1c(-c2ccncc2)n[nH]c1=S,22.4 µM (active)
2,CCOC(=O)N1CCc2c(sc3c2c(=O)n(Cc2ccccc2)c(=O)n3CC(=O)Nc2cccc(C)c2)C1,inactive
3,Cc1ccccc1CNC(=O)CCCn1nc(C)c2sc3ccccc3c2c1=O,inactive
4,COc1ccc(OCCCC(=O)Oc2ccc(OC)cc2)cc1,inactive
5,COc1ccc(CC(=O)NCC(=O)N/N=C/c2cc(Br)ccc2OC)cc1,inactive
6,COc1ccc(C(=O)Nc2cccc(C(=O)OCc3cc(=O)n4c5c(sc4n3)CCCC5)c2)cc1,inactive
7,COc1ccc(Cn2c(C(=O)O)c(CNCc3cccc(OC)c3)c3ccc(C)cc32)cc1,inactive
8,CCOc1ccc(NC(=O)c2cc3c(=O)n(Cc4cccs4)ccc3nc2C)cc1,inactive
9,Cc1ccc(NC(=O)c2oc3ccccc3c2NC(=O)Cc2cccs2)cc1,inactive
10,Cc1[nH]c2ccc(S(N)(=O)=O)cc2c1C,inactive
11,Cc1ccc(CNC(=O)CSC2=Nc3ccccc3C3=NC(C)C(=O)N23)cc1 (stereo unspecified),inactive
12,O=C(CSc1oc(-c2ccco2)nc1S(=O)(=O)c1ccc(Cl)cc1)c1ccccc1,inactive
13,COc1ccc(NS(=O)(=O)c2cc3c4c(c2)CC(=O)N4CCC3)cc1Cl,inactive
14,Cc1ccc(Nc2nnc(-c3ccc(C)c(S(=O)(=O)N4CCCCC4)c3)c3ccccc23)cc1,inactive
15,Cc1cc(/C=C2/NC(=O)NC2=O)c(C)n1-c1cccnc1,inactive
16,Brc1ccccc1C1Nc2cccc3cccc(c23)N1,50.1 µM (active)
17,COc1ccc(NC(=O)CCc2nnc3n(CC(C)C)c(=O)c4ccccc4n23)cc1OC,inactive
18,CCCNC(=O)c1ccc(Cn2c(SCC(N)=O)nc3ccccc3c2=O)cc1,inactive
19,O=C(NCCc1ccc(Cl)cc1)c1ccc2c(c1)N(Cc1ccc(F)cc1)C(=O)CS2,inactive
20,Cc1nc2nc(SCC(=O)N(Cc3ccccc3)C(C)C)nn2c(C)c1Cc1ccccc1Cl,inactive
21,COc1cccc(-n2ccn(CC(=O)NCc3ccc(C)cc3)c(=O)c2=O)c1,inactive
22,Cn1c(COc2ccc(Cl)cc2)nc2ccccc2c1=O,28.2 µM (active)

# Source: PubChem BioAssay AID504339 (National Center for Advancing Translational Sciences (NCATS), 2011)
